Compound activity deposited in PubChem by several laboratories.
TWEAK Fn14 block = TWEAK-Fn14 signaling inhibition; inhibition, % at 10 µM; actives 2% (n = 360,000); AID 1159606; TWEAK-stimulated Fn14 reporter cells, luciferase luminescence, 8 h; in the data active = inhibition above about 50%
PAX8 reporter = lowers PAX8-driven luciferase in RMG-I cells | RMG-I TPO-luciferase reporter, SteadyGlo, 24 h | inhibition, % at 12.6 µM | actives 1.2% (n = 360,000);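 active = mean replicate inhibition at least 60% with every replicate also reaching 60%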;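 also: luciferase light reporting Pax8 driven TPO promoter activity; plate controls were median of neutral control wells for no effect and mitoxantrone controls for full effect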
TROY NFkB inh = blocks TROY-dependent signaling in reporter cells; inhibition, % at 10 µM; Q293 LMP1-TROYcd NF-kB luciferase reporter, 4 h; actives 0.98% (n = 360,000);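 active = compounds whose plate-normalised and pattern-corrected inhibition of the luciferase reporter signal at the single screening dose is 50% or more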
EWS-Fli block = blocks EWS/Fli oncoprotein-driven transcription; A673 NR0B1-luciferase reporter, viability-normalised; inhibition, % at 12.6 µM; actives 0.67% (n = 350,000);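 active = mean inhibition of at least 50% after viability correction, with every replicate also passing that limit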;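 also: firefly luciferase signal divided by Alamar Blue viability fluorescence both relative to DMSO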
LGR2 antag = Drosophila LGR2 receptor signaling inhibition; HEK293 LGR2, CRE-luciferase, bursicon-stimulated, 4 h; inhibition, % at 9.99 µM; actives 0.35% (n = 380,000); AID 720647;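 active = drop in luminescence signal, shown as inhibition above about 50% in the replicate tests, limit read from the data, passing the limit was not always enough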;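 also: agonist challenge used bursicon conditioned medium at about half maximal strength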
EBV LMP1 NFkB = Epstein-Barr LMP1 NF-kappaB reporter inhibition; actives 0.69% (n = 350,000); LMP1-induced NF-kappaB luciferase reporter cells, luminescence; AID 504558; inhibition, % at 12.5 µM; in the data active = inhibition above about 41%;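 also: 0% = neutral control wells and 100% = reference inhibitor control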
Starred values were filed as active, the others as inactive; u = inconclusive; x = no result given. This is a sample that favours compounds with a hit; in the whole collection about 3.2% have one here.

SMILES | TWEAK Fn14 block | PAX8 reporter | TROY NFkB inh | EWS-Fli block | LGR2 antag | EBV LMP1 NFkB
CCCCCCCCCCS(=O)(=O)N/N=C/c1ccc([N+](=O)[O-])cc1 | 4 | x | 51* | 4 | -8 | 5
C[C@@H]1CN([C@@H](C)CO)C(=O)c2c(c3ccccc3n2C)-c2ccccc2CO[C@H]1CN(C)Cc1ccc(-c2ccccc2)cc1 | x | x | x | -6 | 23 | x
CC(C)(C)C(=O)Nc1ccc(C(=O)Nc2cccc(Oc3ccc(C(=O)O)c(C(=O)O)c3)c2)cc1 | 16 | 12 | 4 | 18 | 13 | 16
CCC(=NCc1ccccc1)c1c(C(F)(F)F)[nH]n(-c2nc3ccccc3s2)c1=O | 41 | x | -63 | x | x | 5
COc1cc(CNCc2ccccc2Cl)ccc1OCC(=O)NC1CCCCC1 | 86* | 6 | 4 | x | -9 | 8
O=C(Nc1ccccc1F)N1CCCCN2[C@@H](CO)[C@@H](c3ccc(/C=C/c4ccccc4)cc3)[C@@H]2C1 | x | 76* | x | 26 | 4 | x
COc1ccc(C2C(C#N)=C(N)Oc3c2ccc2cccnc32)cc1OC (stereo not given) | 44 | 86* | 30 | 26 | -17 | 9
Cc1ccc(C(=O)C[n+]2ccccc2)cc1 | 11 | -31 | -14 | -4 | -8 | 68*
O=C(O)c1cccc(NC(=O)c2ccc(Cl)c(S(=O)(=O)N3CCCCCC3)c2)c1 | -41 | -40 | -64 | 1 | -5 | 57*
O=C(Nc1c(F)cccc1F)c1cnc(N2CCN(c3ccccn3)CC2)c2ccccc12 | 60* | 33 | 36 | x | x | 14
Cc1noc2ncnc(Sc3ccc(Br)cc3)c12 | 66* | 0 | 64* | 8 | 76* | 8
C[C@H](CO)N1C[C@H](C)[C@@H](CN(C)C(=O)NC2CCCCC2)Oc2ccc(NC(=O)Cn3cnnn3)cc2CC1=O | x | 8 | x | -14 | -5 | x
COc1cccc2sc3ccc(C#CC4(N)CCCCC4)cc3c(=O)c12 | -51 | -75 | -58 | -100 | x | -10
CC(C)(C)OC(=O)NCC(=O)Oc1cc2oc(=O)cc(-c3ccccc3)c2cc1Cl | 80* | -21 | 48 | -1 | 16 | 8
Cc1cc(NC(=O)C(C)C)ncc1NC(=O)c1cccc(F)c1 | -9 | x | 2 | x | x | -11
O=C(c1cnc(N2CCN(c3ncccn3)CC2)c2ccccc12)N1CCN(c2ccccn2)CC1 | 49 | 27 | 34 | x | x | -3
CO[C@@H]1CN(C)C(=O)c2ccc(NC(=O)Nc3c(C)noc3C)cc2OC[C@@H](C)N(C)C[C@@H]1C | x | x | x | -7 | 11 | x
O=[N+]([O-])c1ccc(N=Nc2ccc(O)cc2O)cc1 | -19 | 81* | 4 | x | x | -23
Cc1cc(C)cc(C(=O)NC(=S)Nc2ccc(-c3cc4ccccc4oc3=O)cc2)c1 | 44 | -12 | 57* | x | 5 | 16
Oc1c(C(Nc2nccs2)c2ccc(C(F)(F)F)cc2)ccc2cccnc12 (stereo not given) | 9 | 85* | 1 | u | 21 | 73*
COc1ccc(OCCCCn2c(CO)nc3ccccc32)cc1 | 69* | -4 | 11 | -2 | 14 | -2
C[C@@H]1CN([C@@H](C)CO)C(=O)CCCn2nncc2CO[C@H]1CN(C)C(=O)Nc1cccc(C(F)(F)F)c1 | x | -4 | x | 2 | 5 | x
Cc1cc(-c2ccccc2)nc(N/N=C/c2ccc(O)cc2O)n1 | 22 | 20 | 6 | -11 | 8 | 8
CCC(=O)N1C[C@@H](C)[C@H](OC)CN(C)C(=O)c2cc(NC(=O)c3ccc(OC)cc3)ccc2OC[C@H]1C | x | -11 | x | -3 | 1 | x
CCOC(=O)c1sc(NC(=O)c2ccccc2OC)nc1C | 36 | -75 | -5 | 86* | 12 | -12
SMILES | TWEAK Fn14 block | PAX8 reporter | TROY NFkB inh | EWS-Fli block | LGR2 antag | EBV LMP1 NFkB
COc1cccc(CNc2nc(NCC3CC3)nc3ccsc23)c1OC | 18 | 17 | 25 | 15 | 0 | x
C[C@H]1CN([C@@H](C)CO)C(=O)c2cccc(NC(=O)Nc3ccc4c(c3)OCO4)c2O[C@H]1CN(C)Cc1ccc(-c2ccccc2)cc1 | x | x | x | -12 | 3 | x
C[C@H]1CN([C@@H](C)CO)C(=O)c2cccc(NC(=O)C3CC3)c2O[C@H]1CN(C)Cc1ccccc1 | x | -6 | x | 7 | -4 | x
Cn1c(CN2CCCCC2)nc2cc(NC(=O)c3ccccc3Cl)ccc21 | 52* | x | 22 | -39 | -25 | 7
COC(=O)/C(C#N)=C/c1ccc(OC(=O)c2ccccn2)cc1 | -3 | 1 | -18 | 52* | 7 | -7
O=C1O/C(=C/c2ccccc2)c2ccccc21 | -29 | -34 | -36 | 8 | -15 | 6
O=C(O)C1CC(=O)N(c2ccc3c(c2)OCCO3)C1 (stereo not given) | 63* | x | 33 | x | x | 13
CN(C)/C=N/C(=S)Nc1ccccc1Cl | -3 | -14 | -5 | -13 | x | 40
CC(C)(C)c1ccc(C(=O)NCCOc2ccccc2F)cc1 | 95* | 29 | 75* | 75* | 67* | 6
COc1cc(/C=N/NC(=O)c2nnn(-c3nonc3N)c2C(C)C)ccc1OCc1ccccc1 | 62* | -2 | 37 | -25 | -3 | -4
O[C@H]1C[C@H](c2ccccc2)N(CC2CCCCC2)C[C@@H]1n1cc(C2CC2)nn1 | 64* | -27 | -19 | -17 | 18 | 2
C[C@H]1CCCCO[C@H](CN(C)Cc2ccc3c(c2)OCO3)[C@@H](C)CN([C@@H](C)CO)C(=O)c2cc(NC(=O)c3ccncc3)ccc2O1 | x | -46 | x | -8 | -19 | x
COCCNC(=O)c1cc2c(c(-c3cccc(-c4cccc(OC)c4)c3)n1)[C@H](CCO)N(S(=O)C(C)(C)C)C2 (stereo not given in full) | -9 | 11 | 3 | 8 | 13 | x
CNC[C@@H]1Oc2ccc(NS(=O)(=O)c3cn(C)cn3)cc2CC(=O)N([C@H](C)CO)C[C@H]1C | x | -8 | x | 1 | 16 | x
CN(C)c1ccc(-c2nn3c(-c4ccccc4Cl)nnc3s2)cc1 | -3 | 44 | -3 | x | x | 11
O=C(CSc1nnc(-c2ccc(F)cc2)c2ccccc12)Nc1ccccc1 | 13 | -12 | 0 | 63* | 7 | -13
COC(=O)[C@@H]1[C@@H](CO)[C@@H]2Cn3c(cccc3=O)[C@@H]2N1C(=O)C1CC1 | x | -6 | x | 1 | -2 | x
C[C@@H]1CN([C@@H](C)CO)C(=O)Cc2cc(NC(=O)Nc3ccc(C(F)(F)F)cc3)ccc2O[C@H]1CN(C)Cc1ccccc1 | x | 68* | x | 14 | 1 | x
COc1ccc(-n2nc3c(N4CCC(C(=O)NCc5ccccc5C)CC4)nnc(C)c3c2C)cc1 | -1 | x | -11 | x | x | -5
COc1ccc(-n2ncc3c(N4CCC(C)CC4)ncnc32)cc1 | 66* | -20 | 69* | 48 | u | 35
COc1ccccc1-c1cc(C(F)(F)F)nc(N2CCCCC2)n1 | -6 | x | 4 | x | 5 | -8
FC(F)Sc1ccc(NC(=S)NC(c2ccccc2)c2ccccc2)cc1 | 54* | 2 | 52* | 38 | 44 | 1
C[C@H](CO)N1C[C@H](C)[C@@H](CN(C)C(=O)Nc2ccccc2)Oc2ccc(NS(=O)(=O)c3cccs3)cc2C1=O | x | -19 | x | -8 | x | x
